Screen size: about 400,000 compounds; about 2,100 (0.53%) were called active. Not shown: some 14% with an inconclusive outcome. The rule behind the calls is not given here. The full list was thinned out, with actives kept by preference.
Target: Ataxin-2 (Homo sapiens) (UniProt Q99700)
Test: qHTS for Inhibitors of ATXN expression.
Format: functional

Ataxin-2 (Homo sapiens), sequence (Q99700 whole entry): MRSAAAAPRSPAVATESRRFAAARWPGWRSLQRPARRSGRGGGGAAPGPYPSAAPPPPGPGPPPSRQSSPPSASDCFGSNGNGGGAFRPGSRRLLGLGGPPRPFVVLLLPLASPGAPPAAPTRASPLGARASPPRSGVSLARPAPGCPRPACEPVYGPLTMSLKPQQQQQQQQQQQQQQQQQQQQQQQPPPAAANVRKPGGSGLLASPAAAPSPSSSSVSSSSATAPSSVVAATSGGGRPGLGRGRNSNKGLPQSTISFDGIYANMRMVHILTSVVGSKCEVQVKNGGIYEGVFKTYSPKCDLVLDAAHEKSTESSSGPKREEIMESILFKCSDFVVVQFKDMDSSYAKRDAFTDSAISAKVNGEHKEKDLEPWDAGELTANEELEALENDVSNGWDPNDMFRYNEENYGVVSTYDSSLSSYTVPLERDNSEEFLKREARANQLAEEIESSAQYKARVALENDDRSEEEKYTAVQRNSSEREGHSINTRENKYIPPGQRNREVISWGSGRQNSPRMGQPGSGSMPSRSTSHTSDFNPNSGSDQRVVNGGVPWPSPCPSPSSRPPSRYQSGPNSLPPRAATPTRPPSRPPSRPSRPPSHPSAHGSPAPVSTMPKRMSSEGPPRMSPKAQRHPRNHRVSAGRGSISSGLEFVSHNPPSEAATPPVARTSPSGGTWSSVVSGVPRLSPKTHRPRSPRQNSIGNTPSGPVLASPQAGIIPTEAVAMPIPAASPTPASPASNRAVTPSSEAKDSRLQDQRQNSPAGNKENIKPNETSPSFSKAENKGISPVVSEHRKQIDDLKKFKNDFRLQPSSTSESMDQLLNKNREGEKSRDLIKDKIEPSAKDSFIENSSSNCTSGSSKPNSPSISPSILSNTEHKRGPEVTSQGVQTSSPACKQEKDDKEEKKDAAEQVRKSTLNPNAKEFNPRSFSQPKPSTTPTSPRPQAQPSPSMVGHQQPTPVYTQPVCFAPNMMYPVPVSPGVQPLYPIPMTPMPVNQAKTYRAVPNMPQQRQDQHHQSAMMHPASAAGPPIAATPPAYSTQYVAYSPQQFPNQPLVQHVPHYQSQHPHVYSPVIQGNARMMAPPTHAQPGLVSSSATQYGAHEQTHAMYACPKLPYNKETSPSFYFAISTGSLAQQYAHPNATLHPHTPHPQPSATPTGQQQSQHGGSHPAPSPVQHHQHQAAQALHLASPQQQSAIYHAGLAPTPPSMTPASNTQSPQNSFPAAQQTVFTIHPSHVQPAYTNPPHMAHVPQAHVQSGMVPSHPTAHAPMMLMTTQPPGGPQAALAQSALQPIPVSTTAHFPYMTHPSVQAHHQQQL

| SMILES | Potency |
| --- | --- |
| C=CCO/C(O)=C1\C(C)=NC(SCC(=O)Nc2nccs2)=C(C#N)C1c1ccc(Cl)cc1 (centres undefined) | inactive |
| CC(C)(C)c1ccccc1NC(=O)c1cnn2c(C(F)F)cc(-c3ccccc3)nc12 | inactive |
| N=c1c(C(=O)NCc2ccc(F)cc2)cc2c(=O)n3ccccc3nc2n1CC1CCCO1 (centres undefined) | inactive |
| COc1ccc(-c2c(C)c3ccc(O)c(CN4CCCCC4)c3oc2=O)cc1OC | inactive |
| COCOCCn1cc(CN2CCS(=O)(=O)N(Cc3ccc(-c4ccccc4)cc3)C(CC(C)C)C2=O)nn1 (centres undefined) | 39.8 µM (active) |
| CCC1(CC)Nc2ccccc2C(=O)N1c1ccc(OC)cc1 | inactive |
| CCNc1nc(C)c(CN(C(C)=O)c2ccccc2)nc1C#N | inactive |
| O=[N+]([O-])c1cccc(C2CC(c3ccccc3)=NN2c2ccccc2)c1 (centres undefined) | inactive |
| CCOc1ccc(N2C(=O)/C(=C\c3ccc(OC)c(O)c3)S(=O)(=O)C2c2cccc([N+](=O)[O-])c2)cc1 (centres undefined) | inactive |
| Cc1ccccc1/C=N/Nc1ccnc2cc(Cl)ccc12 | 28.2 µM (active) |
| COc1ccc(C(=O)c2sc3nc4c(c(C(F)(F)F)c3c2N)CN(C(C)=O)CC4)cc1OC | inactive |
| CCOc1ccc(-c2nnn(CCC#N)n2)cc1OC | inactive |
| CC(=O)NC1C(=O)N(CCN2CCOCC2)c2ccc(C)cc21 (centres undefined) | inactive |
| CC(=O)Nc1ccc2nc3c(=O)n(C)c(=O)n(C)c3nc2c1 | inactive |
| Cc1cc(-n2cnc(-c3cn(C)nc3C)n2)no1 | inactive |
| Cc1ccc2c(CNCc3ccc(C)o3)c(C(=O)O)n(Cc3ccc(F)cc3)c2c1 | 35.5 µM (active) |
| COc1cc(/C=N/Nc2ccccn2)cc(OC)c1O | inactive |
| CSc1ccc(C2c3c(-c4ccccc4O)n[nH]c3C(=O)N2Cc2ccncc2)cc1 (centres undefined) | 22.4 µM (active) |
| O=C(Nc1cc[n+](-c2nc3ccccc3nc2[N-]S(=O)(=O)c2ccc(Cl)cc2)cc1)c1cccs1 | inactive |
| COc1ccc(N2C(=O)CC(NNc3ncc(Cl)cc3Cl)C2=O)cc1 (centres undefined) | inactive |
| Cc1ccc(-c2nc(N)sc2C)cc1 | inactive |
| COc1ccc2cc3cc(C(=O)Nc4ccccc4N4CCN(C)CC4)oc3nc2c1 | 39.8 µM (active) |

| SMILES | Potency |
| --- | --- |
| CC(OC(=O)c1ccccc1O)C(=O)Nc1ccc(Cl)cn1 (centres undefined) | inactive |
| Cc1ccc2nc3c(cc(C(=O)NCC4CCCO4)c(=N)n3CCCOC(C)C)c(=O)n2c1 (centres undefined) | inactive |
| FC(F)(F)c1cnc(C(c2ccccn2)c2nc[nH]n2)c(Cl)c1 (centres undefined) | inactive |
| CC(C)C[C@H](NC(=O)c1[nH]cnc1C(=O)NCCCCCNC(=O)OC(C)(C)C)C(=O)OC(C)(C)C | 35.5 µM (active) |
| N#CC(C(=O)NCc1ccccc1)c1nc2ccccc2nc1N1CCCC1 (centres undefined) | inactive |
| O=C(CCn1cnc2onc(-c3ccc(F)cc3)c2c1=O)Nc1cccc(C(F)(F)F)c1 | 20 µM (active) |
| O=C1CCCCC/C1=N/Nc1ccc(OCc2ccccc2)cc1 | inactive |
| Cc1cccc(NS(=O)(=O)c2ccc(C)c(C(=O)NC3CCN(Cc4ccccc4)CC3)c2)c1 | inactive |
| Cc1cccn2c(=O)c3cc(C#N)c(=O)n(Cc4cccnc4)c3nc12 | inactive |
| CCCCCOc1ccc(CSC2=NCCN2)cc1[N+](=O)[O-] | 35.5 µM (active) |
| Cn1c(=O)oc2cc(S(=O)(=O)N3CCCC3)ccc21 | inactive |
| O=C(Nc1cccc(-c2csc(Nc3ccc(Cl)cc3)n2)c1)c1cc([N+](=O)[O-])cc(C(F)(F)F)c1 | 35.5 µM (active) |
| CCCOc1ccc(C(=O)C(CCC(CNCC)C(=O)c2ccc(OCCC)cc2)CNCC)cc1 (centres undefined) | 22.4 µM (active) |
| ClCc1nc2ccccc2n1Cc1ccccc1 | inactive |
| O=C(Nc1ccccc1)Nc1nc(-c2ccc(F)c(F)c2)cs1 | inactive |
| COc1ccc([C@H]2C[C@H](O)[C@@H](n3cc(COC(=O)c4ccccc4)nn3)CN2CC2CCCCC2)cc1 | 35.5 µM (active) |
| OCCCNc1nc(-c2ccccc2)c2cc(Cl)ccc2n1 | inactive |
| O=C(CSc1ccccc1)N1CCN(C(=O)c2ccco2)CC1 | inactive |
| O=C1N/C(=C/c2cccn2-c2ccc(F)cc2)C(=O)N1Cc1ccccc1F | inactive |
| COC(=O)[C@H](Cc1ccccc1)NC(=O)NCc1ccccc1 | inactive |
| CN=c1sc2c(n1C)C(=O)c1ccccc1C2=O | 39.8 µM (active) |
| Cc1nn2c(nc(N3CCCCC3)c3ccccc32)c1C=O | inactive |

| SMILES | Potency |
| --- | --- |
| CCN1C(=O)/C(=C\C=C2/C=CC=CN2CC)SC1=S | 20 µM (active) |
| CCN1CCN(S(=O)(=O)c2ccc3c4c(cccc24)C(=O)N3CC)CC1 | inactive |
| CC(=O)c1ccc(NS(=O)(=O)c2ccc3c(c2)N(C(C)=O)CCO3)cc1 | inactive |
| Cc1noc(C)c1S(=O)(=O)Nc1ccc2c(c1)C(=O)N([C@@H](C)CO)C[C@H](C)[C@@H](CN(C)Cc1ccc(C(F)(F)F)cc1)OCCCC[C@H](C)O2 | 20 µM (active) |
| O=C(c1ccc(Cl)cc1)C1CCN(C(=O)c2ccccc2F)CC1 | inactive |
| Cc1nn(CSc2c(F)c(F)c(F)c(F)c2F)c(C)c1[N+](=O)[O-] | inactive |
| O=C(O)Cc1sc(Nc2ccccc2)nc1-c1ccccc1 | inactive |
| CCC(CO)Oc1cc(NCc2ccccc2C(F)(F)F)c2ncn(C(C)C)c2c1 (centres undefined) | 25.1 µM (active) |
| COCCNc1nc(NCc2ccc(NC(C)=O)cc2)c2sc(-c3ccccc3)cc2n1 | 31.6 µM (active) |
| NC(=O)c1cc(N2C(=O)C=CC2=O)ccc1Cl | 35.5 µM (active) |
| COc1ccc(CCN2C(=O)CS/C2=N/NC(=O)c2ccccc2F)cc1OC | inactive |
| Cc1ccc(CCC(=O)Nc2ccccc2C(=O)O)o1 | inactive |
| Brc1ccc(C2=CC(c3ccco3)n3ncnc3N2)cc1 (centres undefined) | inactive |
| CC1=NNC(=O)/C1=C\c1cn(-c2ccccc2)nc1-c1ccc(Cl)cc1 | 10 µM (active) |
| N#Cc1c(N2CCCC2)ccc(Br)c1Cl | inactive |
| CCOc1ccc(C(CC(=O)O)NC(=O)C(c2ccccc2)c2ccccc2)cc1OC (centres undefined) | inactive |
| COc1ccc2nc(S)cc(C)c2c1 | inactive |
| Cc1cccc(NC(=O)c2cc(Cl)nc3ccccc23)n1 | inactive |
| O=C(Cc1ccccc1F)Nc1ccccc1-c1ccccc1 | inactive |
| CCn1c(=N)c(C(=O)NCCCOC)cc2c(=O)n3cccc(C)c3nc21 | inactive |

— ChEMBL document CHEMBL1201862, “PubChem BioAssay data set” (2004)
